# Data: ChEMBL document CHEMBL3988442, “University of Dundee, Small-Polar-MMV Screening Library” (2021)
# Out of some 53,000 compounds screened, about 900 (1.7%) showed an effect of 50% or more. The full list was thinned out, with strong results kept by preference.
# System: Mycobacterium tuberculosis
# Assay: Cornell - Phenotypic assay to identify agents that inhibit growth of Mycobacterium tuberculosis
# Assay type: functional
# Parameters: scale not given: direction of the effect not stated beside the values
# Settings: 10 mM as filed; unlikely as a test dose
row,Compound,Percent Effect
1,COc1ccc2[nH]cc(-c3ccnc(N4CCC(C)CC4)n3)c2c1,24.84%
2,Cc1nnc(C2CCN(c3ccc(F)cc3)CC2)o1,0.33%
3,CS(=O)(=O)N1CCN(c2ccnc(N3CCCCC3)n2)CC1,63%
4,COc1nn(C)c2c1CCCN(C(=O)c1cc[nH]n1)C2,12.29%
5,COc1cccc(CN2CC[C@H](NC(C)=O)[C@@H](O)CC2)c1F,-15.13%
6,COc1ccccc1C(=O)N1CCC(Nc2ccc(C)nn2)CC1,2.292%
7,COCCCN(CCOC)C(=O)Nc1ccc(C)cc1C,-5.189%
8,c1cc2n(n1)CC(CNCc1ccc(OC3CCCC3)nc1)CN2 (configuration not stated),-62.66%
9,C[C@@H]1CN(C2CCN(Cc3nn(C)c4cccc(Cl)c34)CC2)C[C@H](C)O1,-20.95%
10,Cc1cccc(CN2CCC(C3Nc4ccccc4S(=O)(=O)N3)CC2)n1 (configuration not stated),-13.88%
11,O=C(CC(SC1CCCCC1)C(=O)O)c1ccc(Br)cc1 (configuration not stated),52.8%
12,Cc1ccccc1CS(=O)(=O)c1nnc(C(C)NC(=O)OC(C)(C)C)o1 (configuration not stated),104.2%
13,CC(C)CCc1n[nH]c(C(=O)O)c1Br,50.18%
14,CCC(C)(C)NC(=O)c1nnn(-c2cccc3c2CCN(C)C3)c1C,-0.0817%
15,Cc1cncc(C2CCN(Cc3ccsc3)CC2)n1,41.74%
16,Cc1c(-c2cccs2)nn2c(O)c3c(nc12)CN(C(=O)C1CC1)C3,54.87%
17,CC(C)NC(=O)[C@H](C)NC(=O)N1CCN(c2ccc(Cl)cc2)CC1,-2.997%
18,COc1cc(OC)cc(-c2noc(CN)n2)c1,-71.7%
19,O=C(CNc1cc(-n2cnnn2)ccc1F)Nc1ccccc1Cl,96.42%
20,Cc1nc(C)c(C(=O)N2CCCC2(C)C(=O)NC2CCCC2)s1 (configuration not stated),-2.69%
21,CN1CCCC(c2cccc(-c3ccccc3F)n2)C1 (configuration not stated),55.32%
22,COCc1cc(N2CCc3onc(-c4cccc(OC)c4)c3C2)ncn1,25.42%
23,Cc1cnn(CC2CCCN2CCCc2nc3ccccc3o2)c1 (configuration not stated),32.71%
24,COc1cccc(N2CCC(CNCc3cccc(C#N)c3)C2)c1 (configuration not stated),63.04%
25,OC1=C2C(=Nc3n[nH]c(O)c3C2c2ccco2)CCC1 (configuration not stated),27.79%
26,COc1cccc(CN2CCCCCC2c2cccs2)c1OC (configuration not stated),35.04%

row,Compound,Percent Effect
1,Cc1nnc2ccc(N3CCC4(CCOC4)C3)nn12 (configuration not stated),16.18%
2,CN(C)c1ncc(-c2ccncc2)c(CCNC(=O)C2CC2)n1,23.54%
3,COc1ccccc1C1(CNc2nnc(C)c(C)c2C#N)CCOCC1,-5.763%
4,CCS(=O)(=O)Nc1ccn(Cc2cccc(F)c2)n1,-38.51%
5,COc1ccccc1CNC(=O)C1=NN(c2ccc(C)cc2)C(=O)CN1,59.16%
6,Cc1noc(COCC(=O)Nc2ccc(Br)c(C)n2)n1,11.41%
7,Cc1cc2ccccc2n1CCC(=O)N1CCC[C@H]1C(N)=O,9.96%
8,Cc1cc(N2CCC(O)(CN(C)C(=O)CCN)C2)c2cnccc2n1 (configuration not stated),27.99%
9,CNc1ccc(C2CN(c3cc(C)nc(N)n3)CCO2)nc1 (configuration not stated),24.16%
10,O=C1CCC(=O)N1c1nn(Cc2ccccc2)cc1Cl,-38.92%
11,O=S(=O)(Nc1cnc(N2CCCC2)nc1)c1ccc(C(F)(F)F)cc1,101.9%
12,COc1cc(N2CCC3(CC2)CN(C)C(=O)CO3)ncn1,-14.83%
13,CN(C)CCN1CCC2(CC1)CN(c1cccnc1)C(=O)CO2,-2.61%
14,Cc1ncc(CN2CCC(c3nc(O)cc(-c4ccsc4)n3)CC2)cn1,21.36%
15,Cn1cc(CNC2CCCOc3c(Cl)cccc32)cn1 (configuration not stated),11.42%
16,CCCOC1CCCN(Cc2nc(-c3ccc(F)cc3F)oc2C)C1 (configuration not stated),18.51%
17,O=C(NCCc1cc(N2CCOCC2)nc(NC2CC2)n1)C1CCCO1 (configuration not stated),34.16%
18,Cl.Clc1cccc(N[C@H]2CCCN[C@H]2Cc2ccccc2)c1,107%
19,CC(OCC1CC1)C(=O)Nc1ccn(Cc2ccccc2)n1 (configuration not stated),-1.057%
20,COc1ccc(-c2nc(CN3CC(n4nc(C)cc4C)C3)no2)cc1,46.41%
21,Cc1nc(NC2CCCC2)cc(C2CCN2C(=O)c2ccccn2)n1 (configuration not stated),-60.39%
22,Cc1cc(C)n(C2CCN(Cc3nc4ccccc4n3C)CC2)n1,18.24%
23,CCCN(CCC)c1nc(N)nc(-c2cc(Cl)ccc2OC)n1,61.82%
24,CNc1ncc(C(=O)N2CCOC(C(=O)N3CCCCCC3)C2)cn1 (configuration not stated),-4.246%
25,NC(=O)C1=NN2C(=NS(=O)(=O)c3ccccc32)N1,18.26%
26,Clc1cc(N2CCN(C3CCOCC3)CC2)nc2[nH]ccc12,-30.2%
